# Hits are enriched below; roughly 2.7% of the tested compounds scored in any of these assays.
# SENP8 block-1 – blocks human SENP8 cleavage of Nedd8 substrate; AID 602440; 0.64% of 360,000 active; recombinant SENP8, Nedd8 substrate fluorescence; inhibition, % at 20 µM; in the data active = inhibition mostly above about 40%, no sharp cut-off; inactive = mostly below about 27%
# Target sequence (Q96LD8 whole entry, looked up): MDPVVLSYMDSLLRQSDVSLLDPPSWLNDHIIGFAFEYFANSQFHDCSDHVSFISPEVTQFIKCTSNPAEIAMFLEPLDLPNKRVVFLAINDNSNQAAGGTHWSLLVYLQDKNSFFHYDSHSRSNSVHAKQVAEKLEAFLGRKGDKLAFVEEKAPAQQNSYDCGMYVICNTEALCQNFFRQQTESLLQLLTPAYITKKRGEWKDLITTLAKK
# HSP90 inh – blocks HSP90-mediated luciferase refolding in reticulocyte lysate | 0.91% of 290,000 active | inhibition, % at 5.6 µM | AID 1789 | Rabbit reticulocyte lysate, luciferase refolding luminescence, 3 h;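 active = inhibition above the screen-wide mean plus 3 SD, computed separately per campaign, cut at about 16% in these data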;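 also: 0% = DMSO wells and 100% = 60 µM geldanamycin wells; inhibitors lower the luminescence because luciferase stays unfolded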
# SENP8 block-2 – blocks the human protease SENP8; Q96LD8; purified SENP8, Z-RLRGG-aminoluciferin cleavage, luminescence; inhibition, % at 10 µM; 1.2% of 330,000 active; AID 2540; in the data active = inhibition above about 50%
# SENP7 inh – blocks the human protease SENP7 | Q9BQF6 | recombinant SENP7, Z-RLRGG-aminoluciferin luminescence, 40 min | inhibition, % at 5 µM | 1.5% of 330,000 active;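 active = inhibition above about 50% at the single test dose, limit read from the data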;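 also: plate controls were DMSO with enzyme for no effect and no enzyme buffer wells for full effect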
# Target sequence (Q9BQF6 706-1050 limits assumed): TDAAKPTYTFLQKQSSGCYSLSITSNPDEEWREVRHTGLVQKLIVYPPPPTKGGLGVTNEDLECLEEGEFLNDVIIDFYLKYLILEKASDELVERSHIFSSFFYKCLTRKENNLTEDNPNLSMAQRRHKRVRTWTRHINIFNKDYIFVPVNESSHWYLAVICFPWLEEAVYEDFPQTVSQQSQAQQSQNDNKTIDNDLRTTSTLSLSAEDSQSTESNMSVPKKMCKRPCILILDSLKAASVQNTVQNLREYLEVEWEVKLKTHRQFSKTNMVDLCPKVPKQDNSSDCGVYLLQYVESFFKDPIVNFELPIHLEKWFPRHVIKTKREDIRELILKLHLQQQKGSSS
# SENP6 inh – inhibitors of human SENP6 protease. Q9GZR1. Recombinant SENP6 catalytic domain, aminoluciferin luminescence. inhibition, % at 10 µM. 1.8% of 330,000 active. AID 2599;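 active = inhibition above about 50% at the single tested dose, limit read from the data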;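 also: plate controls were DMSO wells with enzyme for no effect and DMSO wells lacking enzyme for full effect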
# Starred values were filed as active, the others as inactive; · = not tested or not shown.
SMILES,SENP8 block-1,HSP90 inh,SENP8 block-2,SENP7 inh,SENP6 inh
CCC(C)[C@H](NC(=O)Nc1ccc(S(N)(=O)=O)cc1)C(=O)O (stereo partly drawn),9.6,-2.5,-10.3,-12.5,-18.7
O=C(CCCN1C(=O)/C(=C\c2ccccc2)SC1=S)Nc1ccc(O)cc1C(=O)O,17.0,1.8,0.3,-12.3,18.6
COCCNC(=O)CN(C(=O)c1ccc(N2CCCC2)nc1)c1ccccc1,-2.7,-4.3,-5.4,5.9,-7.1
Cc1ccccc1CSCC(=O)N/N=C/c1cccs1,42.7*,-2.2,-0.8,2.8,3.1
O=C1CC(c2ccccc2)Oc2cc(O)ccc21 (stereo not drawn),15.1,2.9,5.5,-0.7,-10.2
Cc1cc(O)ccc1N/C=C/c1onc(C)c1[N+](=O)[O-],26.5,-6.2,46.7,96.6*,87.4*
Cc1cc(C)c(-c2csc(NC(=O)C3=COCCO3)n2)c(C)c1,1.2,·,2.6,-0.1,-8.0
N/C(=N\OC(=O)COc1ccc(Cl)cc1Cl)c1ccccn1,7.5,12.8,86.9*,90.5*,73.1*
C#CCn1cc(C=C2C(=O)c3ccccc3C2=O)c2ccccc21,37.5*,1.8,·,·,·
CC(C)c1ccc(-n2ccnc2SCC(=O)O)cc1,-1.2,-0.9,-4.5,-4.5,-21.2
N#CC1=C(N)SC(N)=C(C#N)C1c1ccc([N+](=O)[O-])cc1,16.0,-0.5,-10.5,-8.8,8.0
O=C(c1ccccc1)c1ccc(-c2ccc(O)cc2)cc1,-30.5,-3.1,51.0*,6.8,50.4*
CC(C)(C)c1ccc(C(=O)c2c[nH]c(C(=O)NCCc3ccccn3)c2)cc1,8.6,16.3*,-9.4,-6.3,-3.7
Cc1ccc(N=Nc2c(N)[nH]n3c(=O)cc(-c4ccccc4)nc23)cc1,74.1*,0.9,4.2,2.1,0.8
COc1ccc(N2C(=O)C(Cl)=C(N3CCN(Cc4ccccc4)CC3)C2=O)cc1,17.4,-3.8,·,·,·
COc1ccc(C[C@H]2CN3C(=NC[C@@H]3Cc3ccccc3)N2CCNC(=O)c2ccc(C)c(Br)c2)cc1,22.2,16.7*,-11.3,-3.9,-9.4
Cc1cc2cc3c(cc2nc1SCC(=O)N1c2ccccc2CC1C)OCO3 (stereo not drawn),-5.7,16.8*,-2.3,-5.1,0.3
Cc1ccc(CNc2nc3ccccc3n3nnnc23)cc1,-412.4,2.1,-9.8,8.3,-6.0
Nc1ccc(Oc2ncccn2)cc1,82.5*,0.7,4.2,16.3,30.5
O=C1c2ccccc2C(=O)c2c(NCCCN(CCO)CCO)cccc21,43.7*,-3.0,3.7,-3.0,9.3
CN(C1=C(NC(=O)c2ccc(Cl)cc2)C(=O)c2ccccc2C1=O)c1ccccc1,57.2*,3.9,9.7,15.3,25.0
O=C(NCCO)c1ccc(CSc2nc3ccccc3[nH]2)cc1,3.2,4.7,-2.6,5.2,-9.1
Cc1cccc(-n2cnc3cc(C(=O)N4CCCCC4)ccc32)c1,4.6,-1.7,4.8,1.2,14.1
O=C(O)c1cc(-c2ccccc2)nn1CC1CC(c2cccc([N+](=O)[O-])c2)=NO1 (stereo not drawn),·,·,-3.5,21.8,1.0
COCC(=O)Nc1nnc(Cc2ccc(OC)c(OC)c2)s1,22.7,-2.5,-9.9,4.4,-8.9
SMILES,SENP8 block-1,HSP90 inh,SENP8 block-2,SENP7 inh,SENP6 inh
Clc1cccc(Cc2c(-c3cccc(Cl)c3)nc3ccc(Br)cn23)c1,12.3,·,·,·,·
Oc1[nH]c2ccccc2c1C=Nc1ccccc1,38.2,-2.4,46.5,62.1*,67.1*
COc1ccccc1/C=C/C(=O)Nc1cccnc1Cl,-87.2,-1.6,9.6,0.6,24.7
CCO[C@@H]1OC(C(=O)N2CCN(Cc3ccc4c(c3)OCO4)CC2)=C[C@H](c2ccc(Br)cc2)[C@H]1CCCO,15.1,4.1,-1.1,-0.1,-13.5
NC(=O)c1ccccc1N/C=C/C(=O)c1ccc(F)cc1,-490.4,0.1,80.9*,91.1*,97.0*
O=C1C(NS(=O)(=O)c2cccs2)=C(N2CCN(c3cccc(C(F)(F)F)c3)CC2)C(=O)c2ccccc21,55.9*,3.0,5.8,24.1,6.0
COc1cccc(CC2CC(=O)N(CCc3ccc4c(c3)OCO4)C2=O)c1 (stereo not drawn),5.5,1.7,-4.0,16.7,-11.3
O=C(O)CN1C(=O)/C(=C/c2ccsc2)SC1=S,13.3,-3.1,0.9,2.2,8.1
Cc1ccc(N=Cc2cc(Cc3ccccc3Cl)cc([N+](=O)[O-])c2O)c(O)c1,51.6*,3.9,10.3,-7.7,17.0
Nc1ncnc2c1ncn2[C@@H]1O[C@H](CO)[C@@H](O)[C@@H]1O,8.7,·,1.1,10.0,-4.5
N#C/C(=C\c1ccc(O)c(O)c1)C(=O)Nc1ccccc1,-6.1,·,71.0*,47.4,79.5*
C=CCN1C(=O)/C(=C/c2ccsc2)SC1=S,46.5*,1.9,-14.7,-8.1,-8.8
O=C(N/C(=C\c1cccnc1)C(=O)N1CCOCC1)c1ccco1,3.7,1.3,3.4,-5.8,-8.9
CCCCn1c(NC(=O)c2ccccc2)c(C#N)c2nc3ccccc3nc21,-278.4,48.6*,·,·,·
CCCCCCN1C=C/C(=C\C=C(C#N)C#N)c2ccccc21,29.1,-1.7,14.8,16.6,26.0
CCC(=O)Nc1c(C#N)c2nc3ccccc3nc2n1-c1ccc(C)cc1,-437.6,·,·,·,·
Cc1nn(CC(=O)O)c(C)c1C,12.2,3.3,-1.2,-5.9,-25.7
CC[N+]1(C)CCC(=C2c3ccccc3CC(=O)c3sccc32)CC1 (stereo not drawn),20.5,-1.0,-2.0,2.8,-1.2
Cc1cc(C(=O)Cn2nc(C(=O)O)c3ccccc3c2=O)c(C)n1-c1ccc(F)cc1,4.0,16.8*,-12.2,-0.3,-21.7
N#Cc1c(N)nc(N)nc1Nc1ccc(Br)cc1,12.5,0.1,22.4,36.2,59.9*
Cc1ccc(N2Cc3ccccc3C2=S)cc1,1.3,6.9,44.3,59.2*,54.0*
CCSc1nnc(NC(=O)c2ccccn2)s1,7.9,12.7,18.2,60.4*,60.1*
Cc1ccc(NC(=O)Nn2cnnc2)cc1Cl,14.7,-8.0,-1.9,2.2,-9.5
COc1ccccc1/C=C1\SC(=S)N(CCC(=O)N2CCCCC2CCO)C1=O (stereo not drawn),51.1*,-2.6,-0.4,-5.0,2.1
COc1ccc(/C=C2/C(=O)N(c3ccccc3)N=C2C)cc1Br,46.3*,1.4,-2.1,22.5,-2.7
CC1=NN(c2ccccc2)C(=O)/C1=C\c1cc(C)n(C)c1C,44.0*,3.8,2.9,-2.0,14.7
CCc1ccc(/C=C/C(=O)C2C(=O)c3ccccc3C2=O)cc1,50.4*,3.9,-11.3,15.1,-0.8
O=C(Nc1ncccc1O)c1ccc2ccccc2c1,1.7,16.9*,-5.0,31.9,12.4
COc1ccc(CCNCc2cc(C)n(-c3ccc(OC)cc3)c2C)cc1,46.2*,5.1,-10.5,-8.7,-7.6
O=C(CCn1c(=O)oc2ccccc21)NC1=NCCS1,13.9,-5.4,8.3,6.7,-10.3

# Source: PubChem BioAssay
